# HCV inh: blocks hepatitis C virus; Huh7.5.1 HCVcc-Cre infection, luciferase reporter, 44 h; Potency, µM (titrated, usually from 41.8 µM), most hits filed as inhibitors; hit rate 3.4% among 340,000; active = well fitted inhibition curve with a large enough effect; inconclusive = small, poorly fitted or top-dose-only effect, or another doubt; inactive = no such curve, though single readings can be large or run the other way
#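 Luciferase read-out (15 sec integration) after a 15 min room-temperature substrate step quantifies HCVcc-Cre infection. Cells, 1,000 per well, had compound added 4 h post-plating, then virus at ~0.5 moi, and were cultured 44 h.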
# VACV Venus inh: inhibitors of vaccinia virus (Venus reporter); Vaccinia virus Venus reporter expression, fluorescence; Potency, µM (doses to about 36.5 µM), actives largely listed as inhibitors; hit rate 0.46% among 330,000; AID 720580; calls by dose curve; tested in A549 cells; note: nearly all actives have a fitted effect of over 30% in size
# Vaccinia mCherry: inhibitors of vaccinia virus infection (mCherry reporter signal); Vaccinia virus mCherry reporter infection, fluorescence; Potency, µM (doses to about 36.5 µM), actives largely listed as inhibitors; hit rate 0.63% among 310,000; calls by dose curve; tested in A549 cells; note: nearly all actives have a fitted effect of over 35% in size
# Hits are given with their value; i = inactive; ? = inconclusive; nt = no result shown; [ ] = remark or other dose. Rows were chosen to be rich in hits. Some 3.3% of all compounds tested hit in one or more screens of this group.
SMILES,HCV inh,VACV Venus inh,Vaccinia mCherry
O=C(Nc1cccnc1)c1ccc(-c2ccc(Cl)cc2)o1,i,i,i
COc1ccc(-c2csc(Nc3cc(C)ccn3)n2)cc1C,13µM,nt,nt
Cc1c(C(=O)NCCc2cccnc2)cnn1-c1nccc(-c2ccccc2F)n1,nt,i,i
Cn1c(=O)[nH]c(=O)c2c1nc(SCCC(=O)O)n2Cc1cccc(Br)c1,i,i,i
CCOc1ccccc1NC(=O)CSc1nnc(N)s1,nt,i,i
COc1ccc(-c2csc(Nc3cccnc3)n2)cc1,10µM,i,?
Cc1cc(NCCN2CCOCC2)n2nc(C)c(-c3ccccc3)c2n1,?,i,nt
O=C(CCC(=O)Nc1ccccc1Cl)NNC(=O)C1CCCCC1,i,i,i
COc1ccc(C2NC(=O)N(C)C3=C2C(=O)N(c2ccccc2)C3)cc1 (stereo not drawn),nt,i,i
COc1ccc(Nc2ncnc3sc(-c4ccccc4)cc23)cc1,10µM,nt,nt
CC(C)COc1ccc(C/C(N)=N/n2cnnc2)cc1,14µM,i,i
COc1ccc(S(=O)(=O)Nc2ccc3ccccc3c2)cc1C,11µM,nt,nt
Cc1cccnc1NC(=S)Nc1ncccc1C,i,i,i
Cc1ccc(NC(=O)C2CC(=O)N(Cc3ccccc3)C2)cc1S(=O)(=O)N1CCCCCC1 (stereo not drawn),8.91µM,?,?
CN1CC(=O)NC1=N,nt,i,i
CN(CC(=O)Nc1ccccc1Br)C(=O)c1ccc(-c2ccc(Cl)cc2)o1,nt,i,i
CCOc1ccc(CCNC(=O)Cn2c(C)c3cnn(-c4ccccc4)c(=O)c3c2C)cc1,nt,i,i
COc1ccccc1CN1[C@@H](CC(C)=O)c2cc(C(F)(F)F)ccc2S1(=O)=O,i,i,i
Cc1cnc(/C=C/c2ccc(N(C)C)cc2)cn1,nt,i,?
O=c1[nH]c(=O)n(C2C[C@H](O)[C@@H](CO)O2)cc1C(F)(F)F (stereo partly drawn),i,?,0.501µM
CC(=O)N1CCCc2cc(S(=O)(=O)Nc3ccc(C)c(F)c3)ccc21,nt,i,i
Cc1ccc(Cl)cc1NC(=O)CSc1ccc(C(=O)O)cn1,nt,i,i
Cn1cccc1-c1cc(C(=O)N/N=C/c2cc(Br)ccc2O)[nH]n1,5µM,i,?
Cc1ccc(C)c(NC(=O)c2cc(-c3ccccc3)nn2-c2ccccc2)c1,11µM,i,i
O=C(Nc1ccccc1)C1=C[C@@H](C2CC2)C[C@@H](OCc2ccc(CO)cc2)O1,0.56µM,i,i
SMILES,HCV inh,VACV Venus inh,Vaccinia mCherry
Cc1ccc(-c2c3c(nc4sc(C(N)=O)c(N)c24)CCCC3)o1,i,i,i
COc1ccccc1NS(=O)(=O)c1cc(NC(=O)Cc2n[nH]c(=O)c3ccccc23)ccc1Cl,3.16µM,i,i
Oc1cccc(/C=N/Nc2cccc3cccnc23)c1,?,i,i
COc1ccccc1-c1oc2ccccc2c1-c1ccc2cc[nH]c2c1,11µM,?,i
N#Cc1c(N)nc2c3c(sc(=N)c2c1N)NC(=O)CC3c1ccccc1 (stereo not drawn),i,i,i
Cc1ccc(N(CCC(=O)N2CCOCC2)S(=O)(=O)c2ccccc2)cc1,i,i,i
CCOC(=O)/C(C#N)=C/c1c(N2CCN(C)CC2)nc2ccccn2c1=O,i,i,i
O=C(NCCc1ccccc1)c1ccc(Cn2c(SCc3ccccc3)nc3cccnc32)cc1,nt,i,i
CN=c1scc(-c2ccccc2F)n1/N=C/c1ccc(O)c(O)c1O,i,i,i
CCCC(=O)N1CCN(c2nc3ccc(CC)cc3s2)CC1,i,nt,nt
O=c1c(Cl)c(Cl)cnn1Cc1ccccc1Cl,2.8µM,?,?
O=C(CCS(=O)(=O)c1ccc(Cl)cc1)Nc1nnc(-c2cccs2)o1,i,?,?
Oc1ccc(C[C@H]2CNC(=S)N2CC2CCCN2C[C@H](Cc2ccc(O)cc2)N2C[C@H](Cc3ccc(O)cc3)N(CC3CCCCC3)C2=S)cc1 (stereo partly drawn),?,10µM,?
Cn1c(=O)c2c(ncn2Cc2cccc(Cl)c2)n(C)c1=O,11µM,i,i
CCN(CC)C(=O)CSc1nc(C)cc(C)c1C#N,i,i,i
CCC1CCc2c(sc(NC(=O)c3ccco3)c2C(N)=O)C1 (stereo not drawn),4µM,nt,nt
CCc1ccc(CNC(=O)c2sc3nc[nH]c(=O)c3c2C)cc1,nt,i,i
O=C(Nc1ccc(S(=O)(=O)N2CCCCC2)cc1)C1CC(=O)N(Cc2ccccc2)C1 (stereo not drawn),i,i,i
COc1cc(NC(=S)NC(=O)c2cc(C)cc(C)c2)ccc1NC(=O)c1cccs1,?,i,i
Cc1cc(C)c2c(NC(=S)NC(=O)c3ccccc3)nn(C)c2n1,i,i,i
O=C(CCS(=O)(=O)c1ccc(Br)cc1)Nc1ccc(Cl)c(C(F)(F)F)c1,nt,?,11.2µM
CCN(CC)C(=O)Cn1nnc2sc(-c3ccccc3)cc2c1=O,nt,i,i
CCCCOc1ccc(CNC(=O)c2ccc(NC(=O)N3CCCCc4ccccc43)cc2)cc1,nt,?,i
COc1ccc(C(C)(C)C)cc1S(=O)(=O)N1CCC(C(N)=O)CC1,?,i,i
CC(C)(C)OC(=O)N1CCC(c2c(C(=O)NCCc3ccccc3)cnn2-c2ccc(F)cc2)CC1,nt,i,i
SMILES,HCV inh,VACV Venus inh,Vaccinia mCherry
CCOC(=O)C1(CCOc2ccccc2)CCN(Cc2cnc(C)s2)CC1,?,i,i
O=C(NCc1ccccc1Cl)c1cnc(N2CCCCC2)c2ccccc12,nt,i,i
O=C(NCCc1ccc(F)cc1)C(=O)NCC(c1ccco1)S(=O)(=O)c1cccs1 (stereo not drawn),nt,i,i
NC(=S)n1[nH]c(-c2ccc([N+](=O)[O-])cc2)c(N=Nc2ccccc2[N+](=O)[O-])c1=O,i,nt,nt
Nc1nc2c(ncn2[C@@H]2O[C@H](CNCc3cnc(N4CCOCC4)nc3)[C@@H](O)[C@H]2O)c(=O)[nH]1,nt,i,i
Cc1ccc(NC(=O)CCCCCN2C(=O)[C@@H]3Cc4ccccc4CN3C2=O)c(Cl)c1,13µM,nt,nt
COc1ccc(Cl)cc1NC(=S)N(CCCN1CCOCC1)Cc1cn(C)c2ccccc12,10µM,?,?
O=C1/C(=C/c2ccccc2)CCC1C1CCCC1 (stereo not drawn),i,i,i
N#CCSc1nc(Nc2ccc3c(c2)OCO3)c2ccccc2n1,8.9µM,nt,nt
CCCCS(=O)(=O)/C=C\C1C2C=CC(C2)C1S(=O)(=O)CCCC (stereo not drawn),i,i,nt
COc1cc2nc(N3CCCN(C)CC3)nc(NC3CCNCC3)c2cc1OC,nt,i,i
OCCCNc1ncnc2sc(-c3ccccc3)cc12,?,i,i
CC1C(=O)N(Cc2cccc(F)c2)c2ccccc2N1C(=O)c1ccccc1 (stereo not drawn),?,i,i
Cc1cc(Cl)ccc1OCC(=O)NCc1ccncc1,i,i,?
COc1ccc(C(=O)N/N=C/c2cc(Br)ccc2O)cc1OC,11µM,i,18µM
CCOc1ccc(CCN2C(=S)N([C@@H](Cc3ccccc3)CN3CCC[C@@H]3CN3C(=S)NC[C@@H]3CC(C)C)C[C@@H]2Cc2ccccc2)cc1,nt,i,i
COc1ccc(OC)c(CCNC(=O)c2cc3cccc4c3n2CCS4)c1,nt,i,i
c1ccc(-n2cnnc2SCc2cn3ccsc3n2)cc1,i,nt,nt
O=C(CN1c2ccccc2Sc2ccccc21)NNC(=S)Nc1ccc(Cl)cc1,35µM,i,i
CSc1cccc(NC(=O)Nc2nc3c(C)cccc3s2)c1,?,?,i
CCOC(=O)c1c(-c2ccc(-c3ccccc3)cc2)csc1NC(=O)C1C2CCC(O2)C1C(=O)O (stereo not drawn),i,i,i

# High-throughput results from PubChem BioAssay.
